# Experimental data taken from publication PMC11062922 (Nature Chemical Biology, 2023).
# Where two headings read alike, the source gives them in different places.
# Experiments:
# Parameters in all cases: species or system human, MV4-11 + K-562 + COLO205 + SK-N-BE2 + OVCAR-8
# PRKD3 = conditions: read-out: apparent Kd, compound concentrations: 100 nM and 1000 nM (sheet 'Samples'), n = 1
# JAK2 = conditions: read-out: apparent Kd, compound concentrations: 100 nM and 1000 nM (sheet 'Samples'), n = 1
# ZAK = conditions: read-out: apparent Kd, n = 1
# BMPR1B = conditions: read-out: apparent Kd; compound concentrations:100 nM and 1000 nM (sheet 'Samples'); n = 1
# BTK = conditions: read-out: apparent Kd, n = 1
# EPHA5 = conditions: read-out: apparent Kd, n = 1
# EPHB1 = conditions: read-out: apparent Kd, n = 1
# EPHB6 = conditions: read-out: apparent Kd, n = 1
# MAPKAPK2 = conditions: read-out: apparent Kd, n = 1
# NLK = conditions: read-out: apparent Kd, n = 1
# TNK2 = conditions: read-out: apparent Kd, n = 1
# FLT4 = conditions: read-out: apparent Kd, n = 1
# MAPK9 = conditions: read-out: apparent Kd, n = 1
# AURKB = conditions: read-out: apparent Kd, compound concentrations: 100 nM and 1000 nM (sheet 'Samples'), n = 1
# MAP2K5 = conditions: read-out: apparent Kd, n = 1
# PLK4 = conditions: read-out: apparent Kd, n = 1
# AKT2 = conditions: read-out: apparent Kd; compound concentrations: 100 nM and 1000 nM (sheet 'Samples'), CATDS: 2.19467490651379E-2; n = 1
# CDK17 = conditions: read-out: apparent Kd, n = 1
# DJA1 = tested on: T1, DJA1; conditions: read-out: apparent Kd; compound concentrations: 100 nM and 1000 nM (sheet 'Samples'), CATDS: 0.221714333862437; n = 1
# T1 construct: gene DNAJA1
# [1] = compound concentrations:100 nM and 1000 nM (sheet 'Samples')
structure (smiles),measurement,setting,value
Cc1cccc(Nc2nc(NCCN)ncc2C(N)=O)c1 [GSK1292139B],potency estimated from few doses,PRKD3; CATDS: 6.9928558616796505E-2,1540 nM
NC1=NC(=O)/C(=C/c2ccc3ncccc3c2)S1 [RO4569139-000],potency estimated from few doses,JAK2; CATDS: 8.9240627559774202E-2,708 nM
same,potency estimated from few doses,PRKD3; CATDS: 6.7072777002688294E-2,1930 nM
Nc1nc(-c2cccnc2)c(-c2ccnc3ccccc23)s1 [GW684083X],potency estimated from few doses,ZAK; [1],1440 nM
COc1ccccc1CNC1=NC(=O)/C(=C/c2ccc3ncccc3c2)S1 [RO4503315-000],potency estimated from few doses,JAK2; CATDS: 8.0204348967342395E-2,755 nM
CCN(CC)CCOc1ccc(Nc2ncc3cc(-c4c(Cl)cccc4Cl)c(=O)n(C)c3n2)cc1 [SB-601273],potency estimated from few doses,BMPR1B,239 nM
same,potency estimated from few doses,BTK; [1],318 nM
same,potency estimated from few doses,EPHA5; [1],135 nM
same,potency estimated from few doses,EPHB1; [1],10.6 nM
same,potency estimated from few doses,EPHB6; [1],175 nM
same,potency estimated from few doses,MAPKAPK2; [1],320 nM
same,potency estimated from few doses,NLK; [1],1310 nM
same,potency estimated from few doses,TNK2; [1],87.3 nM
Cc1nn(C)c2cc(N(C)c3ccnc(Nc4cccc(S(N)(=O)=O)c4)n3)ccc12.Cl [GW770220A],potency estimated from few doses,"NLK; compound concentrations: 100 nM and 1000 nM (sheet 'Samples'), CATDS: 0.27942165636777999",1030 nM
CS(=O)(=O)Cc1ccc(Nc2nccc(-c3c(-c4cccc(NC(=O)C5CCCCC5)c4)nn4ncccc34)n2)cc1 [GSK350559A],potency estimated from few doses,FLT4; [1],995 nM
same,potency estimated from few doses,MAPK9; [1],932 nM
COc1ccc(-c2nc3n(c2-c2ccncc2)CCC3)cc1.COc1ccc(-c2nc3n(c2-c2ccncc2)CCC3)cc1.O=S(=O)(O)O.O=S(=O)(O)O [SKF-104493-B2],potency estimated from few doses,"MAPKAPK2; compound concentrations: 100 nM and 1000 nM (sheet 'Samples'), CATDS: 0.15746092707453499",867 nM
CN(C)Cc1ccc(-c2ccc3c(Nc4ccc(Oc5ccccn5)cc4)ccnc3c2)o1 [GW567148X],potency estimated from few doses,AURKB; CATDS: 1.8860841823088701E-2,1200 nM
same,potency estimated from few doses,"EPHA5; compound concentrations: 100 nM and 1000 nM (sheet 'Samples'), CATDS: 2.06539246385424E-2",902 nM
same,potency estimated from few doses,"EPHB1; compound concentrations: 100 nM and 1000 nM (sheet 'Samples'), CATDS: 2.01059548951249E-2",977 nM
same,potency estimated from few doses,"EPHB6; compound concentrations: 100 nM and 1000 nM (sheet 'Samples'), CATDS: 1.6574994682998501E-2",1960 nM
same,potency estimated from few doses,JAK2; CATDS: 5.6320908598955097E-2,121 nM
same,potency estimated from few doses,"MAP2K5; compound concentrations: 100 nM and 1000 nM (sheet 'Samples'), CATDS: 0.100463270176777",51.4 nM
same,potency estimated from few doses,"PLK4; compound concentrations: 100 nM and 1000 nM (sheet 'Samples'), CATDS: 1.8058867791982399E-2",1390 nM
same,potency estimated from few doses,"TNK2; compound concentrations: 100 nM and 1000 nM (sheet 'Samples'), CATDS: 2.9353794658715598E-2",386 nM
CN1CCN(Cc2ccc(-c3ccc4c(Nc5ccc(Oc6ccccn6)cc5)ccnc4c3)o2)CC1 [GW567140X],potency estimated from few doses,"MAP2K5; compound concentrations: 100 nM and 1000 nM (sheet 'Samples'), CATDS: 0.16913978514831801",58.2 nM
same,potency estimated from few doses,"TNK2; compound concentrations: 100 nM and 1000 nM (sheet 'Samples'), CATDS: 4.3541420759690502E-2",720 nM
O=S(=O)(CCOCc1ccc(-c2ccc3ncnc(Nc4ccc(OCc5cccc(F)c5)c(Cl)c4)c3c2)o1)c1ccccc1 [GW615311X],potency estimated from few doses,AKT2,2450 nM
same,potency estimated from few doses,"CDK17; compound concentrations: 100 nM and 1000 nM (sheet 'Samples'), CATDS: 2.3617209164995101E-2",2010 nM
same,potency estimated from few doses,"MAPK9; compound concentrations: 100 nM and 1000 nM (sheet 'Samples'), CATDS: 2.2235644452826799E-2",2360 nM
COc1cccc(-n2cnc3c(N/N=C/c4ccncc4)ncnc32)c1 [GW813360X],potency estimated from few doses,"MAP2K5; compound concentrations: 100 nM and 1000 nM (sheet 'Samples'), CATDS: 0.129253463235972",2170 nM
CN1CCN(Cc2ccc(NC(=O)Nc3ccc(N(C)c4ccnc(Nc5ccc(CS(C)(=O)=O)cc5)n4)cc3)cc2)CC1.Cl [GW827654A],potency estimated from few doses,AURKB; CATDS: 4.55704320916199E-2,700 nM
same,potency estimated from few doses,"FLT4; compound concentrations: 100 nM and 1000 nM (sheet 'Samples'), CATDS: 0.106760971330705",109 nM
same,potency estimated from few doses,"TNK2; compound concentrations: 100 nM and 1000 nM (sheet 'Samples'), CATDS: 6.4241949787580299E-2",295 nM
COc1cc2ncn(-c3cc(OCCCc4ccccc4)c(C(N)=O)s3)c2cc1OC [GSK205189A],potency estimated from few doses,EPHA5; [1],720 nM
same,potency estimated from few doses,EPHB1; [1],958 nM
same,potency estimated from few doses,PLK4; [1],1240 nM
same,potency estimated from few doses,TNK2; [1],48.2 nM
Nc1ncc(-c2cn[nH]c2)c2scc(-c3ccc4c(c3)CCN4C(=O)Cc3ccccc3)c12 [GSK2593067A],potency estimated from few doses,AURKB; CATDS: 6.5904790346866707E-2,1230 nM
same,potency estimated from few doses,DJA1,118 nM
same,potency estimated from few doses,"EPHB6; compound concentrations: 100 nM and 1000 nM (sheet 'Samples'), CATDS: 9.2316879629761303E-2",522 nM
N#Cc1cccc(Nc2nccc(-c3cnn4ncccc34)n2)c1 [GW778894X],potency estimated from few doses,CDK17; [1],44.8 nM
same,potency estimated from few doses,NLK; [1],1560 nM
c1ccc(Oc2ccc(Nc3ccnc4cc(-c5ccc(CN6CCCCC6)o5)ccc34)cc2)nc1 [GW567143X],potency estimated from few doses,AURKB; CATDS: 3.8957530355760599E-2,1180 nM
same,potency estimated from few doses,"EPHB6; compound concentrations: 100 nM and 1000 nM (sheet 'Samples'), CATDS: 3.4972740863409998E-2",1830 nM
same,potency estimated from few doses,"MAP2K5; compound concentrations: 100 nM and 1000 nM (sheet 'Samples'), CATDS: 0.10658346724576",108 nM
same,potency estimated from few doses,"TNK2; compound concentrations: 100 nM and 1000 nM (sheet 'Samples'), CATDS: 3.98580587888741E-2",1080 nM
same,potency estimated from few doses,"ZAK; compound concentrations: 100 nM and 1000 nM (sheet 'Samples'), CATDS: 3.3669776805855603E-2",2210 nM
COc1cc2ncn(-c3cc(OCc4cccs4)c(C(N)=O)s3)c2cc1OC [GSK312948A],potency estimated from few doses,MAP2K5; [1],461 nM
COc1cc2nccc(Nc3ccc(Oc4ccccc4)cc3)c2cc1OC.Cl [GI261656A],potency estimated from few doses,"BTK; compound concentrations: 100 nM and 1000 nM (sheet 'Samples'), CATDS: 4.2074902264998597E-2",1400 nM
same,potency estimated from few doses,"MAP2K5; compound concentrations: 100 nM and 1000 nM (sheet 'Samples'), CATDS: 9.9796697062305095E-2",95.6 nM
CN1CCc2ccc(Nc3nccc(-c4c(-c5cccc(NC(=O)c6c(F)cccc6F)c5)nc5ccccn45)n3)cc2C1.Cl [GSK1010829B],potency estimated from few doses,"BTK; compound concentrations: 100 nM and 1000 nM (sheet 'Samples'), CATDS: 5.3394659124358E-2",497 nM
CC(C)c1nc(-c2cccc(NS(=O)(=O)c3c(F)cccc3F)c2F)c(-c2ccnc(Nc3ccc(N4CCOCC4)nc3)n2)s1 [GSK2008607A],potency estimated from few doses,"BTK; compound concentrations: 100 nM and 1000 nM (sheet 'Samples'), CATDS: 2.19270493489029E-2",1030 nM
same,potency estimated from few doses,"CDK17; compound concentrations: 100 nM and 1000 nM (sheet 'Samples'), CATDS: 2.730533885315E-2",587 nM
same,potency estimated from few doses,"EPHB6; compound concentrations: 100 nM and 1000 nM (sheet 'Samples'), CATDS: 2.9714339770291101E-2",487 nM
same,potency estimated from few doses,"FLT4; compound concentrations: 100 nM and 1000 nM (sheet 'Samples'), CATDS: 2.2429602546286599E-2",967 nM
same,potency estimated from few doses,"PLK4; compound concentrations: 100 nM and 1000 nM (sheet 'Samples'), CATDS: 0.15679756420664201",38.7 nM
same,potency estimated from few doses,PRKD3; CATDS: 2.5792208741447099E-2,671 nM
same,potency estimated from few doses,"TNK2; compound concentrations: 100 nM and 1000 nM (sheet 'Samples'), CATDS: 3.47729479590888E-2",355 nM
